Source: PubChem BioAssay
For part of these data: Entries with a potency or affinity are not part of this list. The source made the active and inactive calls. Unless noted, the rule behind the calls is not given here.

Columns and labels:
[1] = antimalarial activity against Dd2 strain (AID 2302;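 active = growth inhibition above 50% at the single 2 µM test dose, taken to imply half-maximal potency below 2 µM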;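 note: 0% = DMSO untreated growth and 100% = chloroquine plus artemisinin killed control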); details: P. falciparum Dd2 in RBCs, LDH growth readout, 72 h; at 2 µM; stronger effect = higher value
[2] = HepG2 cytotoxicity, primary screen, cytotoxicity control for P. falciparum antimalarial project, cell-based, ATP luminescence (AID 2303;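 active = inhibition above 50%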;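 note: 0% = DMSO wells and 100% = digitonin-killed cells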); details: HepG2 viability, 24-48 h, at 10 µM, stronger effect = higher value
[3] = molecular target: L-lactate dehydrogenase (Plasmodium falciparum (isolate CDC / Honduras)) (UniProt Q27743); assay: PfLDH activity inhibition – cell lysate, 3D7 strain, counter-screen for P. falciparum growth inhibition project (AID 2304);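 note: 0% = vehicle and 100% = reference inhibitor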; details: P. falciparum 3D7 crude extract, LDH APAD/NBT absorbance; at 2 µM; stronger effect = higher value
[4] = inhibition of 3D7 malaria parasite growth – strain 3D7 (AID 2306);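 note: 0% = DMSO wells and 100% = chloroquine plus artemisinin control wells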; details: P. falciparum 3D7 erythrocytic growth, LDH absorbance, 72 h; at 2 µM; stronger effect = higher value
[5] = molecular target: Calcium-dependent protein kinase 1 (Plasmodium falciparum (isolate 3D7)) (UniProt P62344); assay: PfCDPK1 kinase inhibitors, biochemical, TCAMS library (AID 1159585; cut-off not given, nearly all actives have IC50 up to about 0.98 µM;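 note: inhibitors leave more ATP so luminescence rises with inhibition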); details: recombinant PfCDPK1, Kinase-Glo ATP depletion luminescence
[6] = molecular target: Plasmodium falciparum protein kinase 6 (PK6, PF3D7_1337100) (UniProt Q8IDW1); assay: PfPK6 kinase inhibitors, biochemical, TCAMS library (AID 1159586); details: recombinant PfPK6, Kinase-Glo ATP depletion luminescence
[7] = molecular target: Protein kinase 7 (PK7), Plasmodium falciparum 3D7 (PF3D7_0213400) (UniProt Q7YTF7); assay: inhibition of Plasmodium PK7 catalytic activity – biochemical, TCAMS antimalarial set, Kinase-Glo luminescence (AID 1159587); details: recombinant PfPK7, Kinase-Glo ATP depletion luminescence
[8] = molecular target: Calcium-dependent protein kinase 4 (Plasmodium falciparum (isolate 3D7)) (UniProt Q8IBS5); assay: PfCDPK4 kinase inhibitors, biochemical, TCAMS library (AID 1159588; cut-off not given, nearly all actives have IC50 up to about 0.91 µM); details: recombinant PfCDPK4, Kinase-Glo ATP depletion luminescence
Chain of Calcium-dependent protein kinase 4 (Plasmodium falciparum (isolate 3D7)) (Q8IBS5 whole entry, looked up): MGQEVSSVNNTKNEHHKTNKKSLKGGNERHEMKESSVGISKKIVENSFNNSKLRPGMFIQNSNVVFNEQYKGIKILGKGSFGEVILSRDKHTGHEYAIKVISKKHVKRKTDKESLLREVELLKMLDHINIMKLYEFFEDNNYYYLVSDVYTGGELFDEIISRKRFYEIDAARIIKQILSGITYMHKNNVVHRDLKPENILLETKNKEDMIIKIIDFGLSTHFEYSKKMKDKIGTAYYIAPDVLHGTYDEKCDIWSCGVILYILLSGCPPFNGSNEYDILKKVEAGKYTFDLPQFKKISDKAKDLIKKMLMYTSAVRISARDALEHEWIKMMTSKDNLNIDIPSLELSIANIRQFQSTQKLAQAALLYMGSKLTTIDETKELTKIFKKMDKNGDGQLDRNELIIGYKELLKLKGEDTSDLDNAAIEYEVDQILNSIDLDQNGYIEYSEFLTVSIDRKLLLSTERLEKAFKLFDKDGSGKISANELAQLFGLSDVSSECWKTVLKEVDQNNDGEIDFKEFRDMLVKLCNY

Chain of L-lactate dehydrogenase (Plasmodium falciparum (isolate CDC / Honduras)) (Q27743 whole entry, looked up): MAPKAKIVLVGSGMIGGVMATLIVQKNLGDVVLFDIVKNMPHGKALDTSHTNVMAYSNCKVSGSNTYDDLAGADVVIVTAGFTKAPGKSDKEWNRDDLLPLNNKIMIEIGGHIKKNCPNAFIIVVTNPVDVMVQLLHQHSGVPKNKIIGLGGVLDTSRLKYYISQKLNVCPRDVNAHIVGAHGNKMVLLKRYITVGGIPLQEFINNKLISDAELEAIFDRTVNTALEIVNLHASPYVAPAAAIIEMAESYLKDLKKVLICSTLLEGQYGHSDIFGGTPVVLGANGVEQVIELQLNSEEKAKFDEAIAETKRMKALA
Chain of Protein kinase 7 (PK7), Plasmodium falciparum 3D7 (PF3D7_0213400) (Q7YTF7 1-343): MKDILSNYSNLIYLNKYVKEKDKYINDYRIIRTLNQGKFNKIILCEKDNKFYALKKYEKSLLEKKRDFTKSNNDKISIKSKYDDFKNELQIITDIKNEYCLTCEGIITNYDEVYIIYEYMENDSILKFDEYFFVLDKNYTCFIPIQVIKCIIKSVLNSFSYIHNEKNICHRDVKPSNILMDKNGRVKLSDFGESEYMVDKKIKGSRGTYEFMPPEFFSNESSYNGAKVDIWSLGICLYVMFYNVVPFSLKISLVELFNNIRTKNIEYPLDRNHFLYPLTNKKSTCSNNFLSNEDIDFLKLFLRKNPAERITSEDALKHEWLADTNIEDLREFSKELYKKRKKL
Chain of Plasmodium falciparum protein kinase 6 (PK6, PF3D7_1337100) (Q8IDW1 1-305): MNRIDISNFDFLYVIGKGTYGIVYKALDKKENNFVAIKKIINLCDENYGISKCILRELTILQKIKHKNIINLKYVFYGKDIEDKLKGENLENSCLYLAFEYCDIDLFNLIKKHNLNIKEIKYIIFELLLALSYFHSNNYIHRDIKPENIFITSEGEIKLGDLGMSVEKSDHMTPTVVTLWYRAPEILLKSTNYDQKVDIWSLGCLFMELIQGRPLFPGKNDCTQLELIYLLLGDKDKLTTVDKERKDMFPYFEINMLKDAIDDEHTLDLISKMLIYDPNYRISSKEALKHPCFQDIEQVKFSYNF
Chain of Calcium-dependent protein kinase 1 (Plasmodium falciparum (isolate 3D7)) (P62344 whole entry, looked up): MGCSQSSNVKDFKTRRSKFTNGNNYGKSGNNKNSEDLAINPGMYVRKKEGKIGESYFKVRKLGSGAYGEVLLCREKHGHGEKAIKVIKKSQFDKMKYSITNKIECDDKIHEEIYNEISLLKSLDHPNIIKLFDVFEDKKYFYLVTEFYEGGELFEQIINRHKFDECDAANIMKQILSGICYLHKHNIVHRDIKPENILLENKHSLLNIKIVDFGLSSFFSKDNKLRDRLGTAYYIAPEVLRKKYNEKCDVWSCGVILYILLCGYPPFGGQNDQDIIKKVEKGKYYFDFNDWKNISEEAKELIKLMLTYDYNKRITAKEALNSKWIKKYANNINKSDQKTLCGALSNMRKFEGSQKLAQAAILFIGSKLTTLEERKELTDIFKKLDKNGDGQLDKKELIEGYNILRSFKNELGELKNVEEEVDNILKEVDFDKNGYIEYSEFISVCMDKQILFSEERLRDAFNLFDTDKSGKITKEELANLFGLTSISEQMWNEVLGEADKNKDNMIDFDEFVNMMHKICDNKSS

Nc1nc(N)c2c(ccc3nn(S(=O)(=O)N4CCCC4)cc32)n1
inactive: growth inhibition [1] 0% | inhibition [3] 9% | outcome [5] | outcome [6] | outcome [7] | outcome [8]
active: inhibition [2] 69% | growth inhibition [4] 95%

Cc1ccc(C2(CN3CCC(NC(=O)c4[nH]ncc4Cl)CC3)CCCCC2)cc1
active: growth inhibition [1] 96% | growth inhibition [4] 97%
inactive: inhibition [2] -11% | inhibition [3] -3% | outcome [5] | outcome [6] | outcome [7] | outcome [8]

C/C=C/C=C/C1=NCCc2cc(OCCC)ccc21
inactive: growth inhibition [1] 40% | inhibition [2] -1% | inhibition [3] -4% | outcome [5] | outcome [6] | outcome [7] | outcome [8]
active: growth inhibition [4] 87%
